This passage reports Potency, outcome and activity change, positive = activation results from PubChem BioAssay (Tox21).

Values without a mark were called inactive. Inconclusive results are not listed. Activity calls are given as the source filed them. Unless noted, calls follow the shape of the dose curve; as a rule, active = well fitted curve in the direction sought with a large enough effect in the repeat runs; inconclusive = weak or mixed curves; inactive = no such curve, though single readings can be large; an effect the other way counts as inactive or inconclusive.

A short description of assay [1]: qHTS assay to identify small molecule antagonists of the estrogen related receptor (ERR) signaling pathway from Tox21 library - cell viability counter screen (AID 1224834). Also: nearly all actives have a fitted effect of over 30% in size. An outline of the steps: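 CellTiter-Fluor fluorescence measured; ERR cells; 17.5 h compound incubation at 37 C; 30 min reagent step.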
Assay [2] has as its target Luciferin 4-monooxygenase (Photinus pyralis) (UniProt P08659). The experiment in a line: qHTS assay to identify small molecule inhibitors of firefly luciferase (AID 1224835). Also: nearly all actives have a fitted effect of over 25% in size. Also: potency is read from the fitted curve at half-maximal effect. An outline of the steps: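 Biochemical qHTS: compounds run as interplate titrations against purified firefly enzyme, with D-luciferin and ATP each at its KM concentration. Light output recorded by CCD imaging.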
A general note: qHTS replaces the single test concentration by a dilution series.

A short description of assay [3]: qHTS assay to identify small molecule agonists of the constitutive androstane receptor (CAR) signaling pathway - cell viability counter screen (AID 1224836). Also: nearly all actives have a fitted effect of over 45% in size. An outline of the steps:
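Multiplexed viability check: HepG2-CYP2B6-hCAR cells, 15-point compound dosing, 0.75 uM PK11195 final, 23 h at 37 C, CellTiter-Fluor fluorescence.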

The nature of assay [4]: qHTS assay to identify small molecule antagonists of the constitutive androstane receptor (CAR) signaling pathway - cell viability counter screen (AID 1224837). Also: nearly all actives have a fitted effect of over 45% in size. The gist of the method:
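Using CellTiter-Fluor, viability is scored in HepG2 cells stably carrying hCAR and a 2.2kb CYP2B6 reporter after 23 hr compound exposure across 15 concentrations, with CITCO present at 50 nM.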

Assay [5] in a line: qHTS assay to identify small molecule antagonists of the estrogen related receptor signaling pathway with the pleiotropic PPARgamma coactivator (PGC) from Tox21 10K library - cell viability counter screen (AID 1224840; active = well fitted cell-killing curve with a large enough effect in the repeat runs, not every such curve was filed as active; also: nearly all actives have a fitted effect of over 40% in size). An outline of the steps:
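Here the PGC/ERR cells serve as a cytotoxicity control: they are exposed to compounds for 17.5 hours at 37 C, and live-cell signal is quantified using CellTiter-Fluor fluorescence.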

Assay [6] can be described thus: qHTS assay to identify small molecule agonists of the hypoxia (HIF-1) signaling pathway - cell viability counter screen (AID 1224844; calls by dose curve; also: nearly all actives have a fitted effect of over 50% in size). An outline of the steps: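 Multiplexed with the HRE beta-lactamase assay, this viability read used CellTiter-Glo luminescence (30 min, RT) on HRE-bla ME-180 cells treated 17 hrs with compounds in 0.5% dialyzed FBS medium.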
Assay [7] is described as follows: qHTS assay to identify small molecule agonists of H2AX (AID 1224845; active = well fitted activation curve with a large enough effect in the signal ratio in the repeat runs, not every such curve was filed as active; the % refers to the signal ratio). The gist of the method:
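Wild-type CHO-K1 cells, plated overnight, exposed 3hr at 37C to 15 concentrations (0.76% DMSO final). Lysed, then HTRF anti-pH2AX (S139) cryptate and anti-H2AX-d2 antibodies, 24 hr room temperature; 665/620 nm emission read.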

Assay [8] can be described thus: qHTS assay to identify small molecule agonists of the hypoxia (HIF-1) signaling pathway (AID 1224846; active = well fitted activation curve with a large enough effect in the signal ratio in the repeat runs, not every such curve was filed as active; the % refers to the signal ratio). The gist of the method: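 Hypoxia-pathway activation was scored as increased beta-lactamase from an HRE-controlled reporter in ME-180 cells; plated at 2,000 cells per well with 0.5% dialyzed FBS, they were exposed 17 hrs to compounds and then given CCF4-AM.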
Assay [9] in a line: qHTS RealTime-Glo MT Cell Viability Assay in HepG2 cells - 24 hour (AID 1224867). Also: nearly all actives have a fitted effect of over 50% in size. An outline of the steps: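 HepG2 suspension premixed with RealTime-Glo reagents is plated at 600 cells per well and left 5 h at 37 C/5% CO2. Compounds in DMSO then go in, and bioluminescence reflecting viable cell number is recorded over 40 h.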
Assay [10] can be described thus: A CellTox Green Cytotoxicity Assay to monitor cytotoxicity in HEK293 cells - 0 hour (AID 1224869). Also: nearly all actives have a fitted effect of over 50% in size. An outline of the steps: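 Seeding of HEK293 cells together with cytotoxicity dye preceded a 5 h incubation at 37 C/5% CO2. Test compounds in DMSO were then added and fluorescence monitored across 40 h.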
Assay [11] is described as follows: qHTS RealTime-Glo MT Cell Viability Assay in HepG2 cells - 40 hour (AID 1224870). Also: nearly all actives have a fitted effect of over 50% in size. The gist of the method:
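HepG2 cells (600/well) mixed with RealTime-Glo MT reagent, settled 5 h at 37 C/5% CO2 before compound addition. Nonlytic NanoLuc luminescence from viable-cell prosubstrate reduction read repeatedly during 40 h treatment at 37 C.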

Assay [12] is described as follows: qHTS assay to identify small molecule antagonists of the estrogen related receptor signaling pathway with the pleiotropic PPARgamma coactivator (PGC) from Tox21 10K library (AID 1224841; call rule not given here). The gist of the method:
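Each well held 2,000 PGC/ERR cells, pre-incubated six hours (37 C, 5% CO2). Test substances in DMSO were added by pin tool and left for 18 h at 37 C before luciferase detection by One-Glo.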

Assay [13] in a line: qHTS assay to identify small molecule agonists of the estrogen related receptor signaling pathway with the pleiotropic PPARgamma coactivator (PGC) from Tox21 10K library (AID 1224842). Also: nearly all actives have a fitted effect of over 15% in size. An outline of the steps:
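PGC/ERR reporter cell line, 2,000 cells per well, incubated 6 h at 37 C before 23 nL compound in DMSO was added. After 18 h at 37 C, One-Glo luminescence read following 30 min at room temperature.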

Assay [14] can be described thus: qHTS assay to identify small molecule agonists of H2AX - cell viability counter screen (AID 1224847; calls by dose curve; also: top concentration of the series differs between compounds; nearly all actives have a fitted effect of over 30% in size). The gist of the method: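 After overnight plating of 1000 CHO-K1 cells per well, a 15-concentration compound series was applied for 3 hr at 37C. Luminescence from CellTiter-Glo, read following 30 min at room temperature, reflected cell viability.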
Assay [15] is described as follows: qHTS assay to identify small molecule agonists of the estrogen related receptor (ERR) signaling pathway from Tox21 library (AID 1224849; calls by dose curve; also: nearly all actives have a fitted effect of over 15% in size). The settings on record: ERR reporter cell line, ONE-Glo luciferase, 18 h; at 92.4 µM (top of the series) unless noted. An outline of the steps:
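Six hours post-seeding at 37 C/5% CO2, ERR cells receive DMSO-solubilised compounds; after 18 h at 37 C, ONE-Glo reagent is applied and luminescence recorded.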

For assay [16], the target named is Thyrotropin receptor (Homo sapiens) (UniProt P16473). The assay can be described thus: qHTS assay to identify small molecule agonists of the thyroid stimulating hormone receptor (TSHR) signaling pathway (AID 1224843; calls by dose curve; also: nearly all actives have a fitted effect of over 45% in size). The gist of the method: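 TSHR-HEK293 cells in agonist mode, 30 min room-temperature step, then cAMP measured by competitive HTRF (cAMP-d2 with anti-cAMP cryptate) after 1 h at room temperature. Tested at 15 concentrations in triplicate.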

A short description of assay [17]: qHTS RealTime-Glo MT Cell Viability Assay in HEK293 cells - 32 hour (AID 1224868). An outline of the steps:
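Reads taken at 0, 8, 16, 24, 32 and 40 h from the same wells. HEK293 cells (600/well) carried RealTime-Glo reagents from seeding, with compound added after a 5 h settle at 37 C.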

The target of assay [18] is Nuclear receptor subfamily 1 group I member 3 (Homo sapiens) (UniProt Q14994). The experiment in a line: qHTS assay to identify small molecule antagonists of the constitutive androstane receptor (CAR) signaling pathway (AID 1224838).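 Also: HepG2 cells stably expressing hCAR with CYP2B6 luciferase reporter stimulated by CITCO; nearly all actives have a fitted effect of over 40% in size.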 An outline of the steps: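 Reporter luminescence was quantified after 24 h exposure of hCAR/CYP2B6-2.2kb double-stable HepG2 cells to compounds at 15 concentrations in the presence of 50 nM CITCO final.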

The target is the same in assay [19]. The assay can be described thus: qHTS assay to identify small molecule agonists of the constitutive androstane receptor (CAR) signaling pathway (AID 1224839).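 Also: HepG2 cells stably carrying human CAR and a CYP2B6 luciferase reporter; nearly all actives have a fitted effect of over 15% in size.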 An outline of the steps:
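Using human hepatoma HepG2 cells engineered with hCAR and a CYP2B6-2.2kb reporter, 15-concentration compound series were incubated 24 h alongside PK11195 at 0.75 uM final, with luminescence quantified afterwards.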

A short description of assay [20]: qHTS assay to identify small molecule antagonists of the estrogen related receptor (ERR) signaling pathway from Tox21 library (AID 1224848). Also: nearly all actives have a fitted effect of over 50% in size. An outline of the steps:
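ERR reporter cell line (from NTP) seeded 2,000 cells/well, rested 6 h at 37 C/5% CO2, then pin-dosed with compounds in DMSO. After 18 h at 37 C, ONE-Glo added; luminescence read after 30 min at room temperature.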
% is scaled to controls: 0 for no effect and ±100 for the full control effect.

Sequence of Luciferin 4-monooxygenase (Photinus pyralis) (P08659 whole entry, looked up): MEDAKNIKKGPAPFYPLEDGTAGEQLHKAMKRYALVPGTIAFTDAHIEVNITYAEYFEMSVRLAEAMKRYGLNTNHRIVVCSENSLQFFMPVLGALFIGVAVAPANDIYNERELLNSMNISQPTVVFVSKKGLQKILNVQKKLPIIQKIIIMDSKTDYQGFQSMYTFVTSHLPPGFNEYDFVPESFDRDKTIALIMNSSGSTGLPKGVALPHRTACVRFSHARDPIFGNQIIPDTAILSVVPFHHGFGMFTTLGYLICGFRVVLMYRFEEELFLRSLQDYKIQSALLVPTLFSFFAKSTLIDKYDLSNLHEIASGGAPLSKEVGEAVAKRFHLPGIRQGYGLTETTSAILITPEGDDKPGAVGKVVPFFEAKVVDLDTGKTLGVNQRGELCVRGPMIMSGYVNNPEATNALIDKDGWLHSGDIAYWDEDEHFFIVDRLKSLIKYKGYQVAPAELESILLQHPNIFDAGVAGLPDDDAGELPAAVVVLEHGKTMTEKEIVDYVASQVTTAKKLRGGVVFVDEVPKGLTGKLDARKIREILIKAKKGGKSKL
Sequence of Nuclear receptor subfamily 1 group I member 3 (Homo sapiens) (Q14994 whole entry, looked up): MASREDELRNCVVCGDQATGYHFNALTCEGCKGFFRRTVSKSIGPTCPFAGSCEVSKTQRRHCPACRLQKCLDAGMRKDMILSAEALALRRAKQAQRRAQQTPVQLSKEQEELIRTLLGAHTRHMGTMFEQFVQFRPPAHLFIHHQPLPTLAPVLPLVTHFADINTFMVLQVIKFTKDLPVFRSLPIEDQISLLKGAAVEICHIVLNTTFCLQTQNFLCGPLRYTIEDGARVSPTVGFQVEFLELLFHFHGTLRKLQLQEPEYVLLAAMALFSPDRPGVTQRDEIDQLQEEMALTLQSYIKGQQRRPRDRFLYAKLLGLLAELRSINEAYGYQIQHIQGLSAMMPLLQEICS
Sequence of Thyrotropin receptor (Homo sapiens) (P16473 whole entry, looked up): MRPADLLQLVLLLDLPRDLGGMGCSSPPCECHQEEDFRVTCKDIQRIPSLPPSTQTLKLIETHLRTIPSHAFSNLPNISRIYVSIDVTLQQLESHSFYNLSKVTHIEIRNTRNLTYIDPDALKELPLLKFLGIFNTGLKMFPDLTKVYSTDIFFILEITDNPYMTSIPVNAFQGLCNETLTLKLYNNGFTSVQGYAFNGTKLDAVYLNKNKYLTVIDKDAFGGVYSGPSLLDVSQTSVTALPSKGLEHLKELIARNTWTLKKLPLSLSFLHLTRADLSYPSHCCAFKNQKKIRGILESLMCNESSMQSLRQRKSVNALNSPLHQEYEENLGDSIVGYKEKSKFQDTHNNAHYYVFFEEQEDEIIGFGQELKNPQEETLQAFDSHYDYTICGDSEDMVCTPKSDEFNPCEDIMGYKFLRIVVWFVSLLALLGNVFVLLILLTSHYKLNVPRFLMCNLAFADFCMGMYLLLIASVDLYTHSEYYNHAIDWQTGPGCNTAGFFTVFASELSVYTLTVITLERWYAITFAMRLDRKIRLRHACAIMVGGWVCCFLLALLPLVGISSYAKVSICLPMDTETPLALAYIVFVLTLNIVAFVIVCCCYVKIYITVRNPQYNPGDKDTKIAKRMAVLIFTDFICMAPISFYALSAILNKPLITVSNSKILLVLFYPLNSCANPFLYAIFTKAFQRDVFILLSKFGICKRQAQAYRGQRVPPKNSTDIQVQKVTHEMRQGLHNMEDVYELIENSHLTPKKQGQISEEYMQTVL

Consider `CCCCOC(=O)c1ccccc1N`, for which the Potency result in assay [1], in assay [3], in assay [4], in assay [5], in [6] and in assay [7] was “inactive” throughout. For the same molecule, the Potency entry in assay [9], in [10] and in assay [11] was “inactive” each time. Besides, the Potency in [2] was 40.1 µM (active). In assay [8], the result was inactive.
`CCOC(=O)NC(=S)Nc1ccccc1NC(=S)NC(=O)OCC`: the Potency entry in [1], in [2], in [3], in [4], in assay [5] and in [12] was “inactive” each time. Moreover, the Potency entry in [6], in assay [7], in assay [14], in assay [9] and in assay [11] was “inactive” in each case. For the same molecule, the molecule was called inactive in assay [13] and in assay [8]. The activity change, positive = activation in assay [15] was 11.4% (active).
Regarding `CCNc1nc(NC(C)C)nc(OC)n1`, the Potency result in assay [1], in [2], in [3], in assay [4], in assay [5] and in assay [12] was “inactive” in each case. Besides, the Potency entry in assay [16], in [6], in assay [7], in assay [14], in assay [9] and in [17] was “inactive” each time. Besides, the Potency entry in assay [10] and in assay [11] was “inactive” each time. Besides, the molecule was classed as inactive in assay [13] and in assay [8]. The activity change, positive = activation in assay [15] is -0.534%.
On to `COc1ccc(C(=O)N2CCCC2=O)cc1`, for which the Potency entry in [1], in [2], in assay [3], in assay [18], in [19] and in assay [5] was “inactive” throughout. Besides, the Potency entry in assay [16], in [6], in assay [7], in assay [14], in assay [9] and in assay [17] was “inactive” in each case. Also, the Potency result in [10] and in assay [11] was “inactive” each time.
With `ClC(Cl)(Cl)C(Cl)(Cl)Cl`, the Potency entry in assay [1], in assay [2], in [3], in assay [4], in assay [5] and in assay [6] was “inactive” each time. Besides, the Potency entry in assay [7], in assay [14], in assay [9], in [17] and in assay [11] was “inactive” each time. In addition, the result in assay [8] was inactive.
Regarding `CCCCc1c(C)nc(NCC)[nH]c1=O`, the Potency entry in assay [1], in assay [2], in [3], in assay [18], in assay [19] and in assay [5] was “inactive” in each case. Moreover, the Potency entry in [12], in assay [16], in assay [6], in [7], in [14] and in [20] was “inactive” in each case. Moreover, the Potency result in [9], in [10] and in assay [11] was “inactive” each time. The result in [13] and in assay [8] was inactive. Besides, the activity change, positive = activation in assay [15] is 5.33%.
